# Assay outcomes from PubChem BioAssay.
# Tgondii IFNg = inhibitors of Toxoplasma gondii growth with IFN-gamma; Toxoplasma gondii growth in IFN-gamma-treated host cells; active compounds read low; AID 1259416; 3.8% of 69,000 active; activity change, negative = inhibition, % (concentration not given with the values); in the data active means activity change below about -70%, passing the limit was not always enough;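 further: host cells are HeLa cells infected with Toxoplasma gondii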
# Starred values were filed as active, the others as inactive; i = inactive; ! = a repeat was not active. Only a selection was taken, and hits are over-represented in it overall.
SMILES,Tgondii IFNg
Cc1c(CN2CCCC(c3cc(C(=O)N4CCC(C)CC4)on3)C2)cnn1C (centres undefined),23
COC1C2CCC1N(C(=O)COc1ccc(F)cc1)CCO2 (centres undefined),1
Cc1cccc(C)c1-n1nnnc1-c1cnccc1C(F)(F)F,26
COC(=O)c1c(NCCC(C)C)c2cccc(Cl)c2[nH]c1=O,-85*
Cc1c(NCc2cccnc2)cccc1C(=O)NCCc1cnc[nH]1,134
CN(C)CC1(O)CCN(C(=O)Cn2c(C3CC3)nc3ccccc32)C1 (centres undefined),4
O=C1c2ccccc2C(=O)C1c1nc2ccc3ccccc3c2s1,12
Cn1nccc1-c1nc(NCc2ccccn2)ncc1-c1ccsc1,-93*
COCc1nnc2n1N=C(c1ccccc1)CS2,8
Cc1ccccc1NC(=O)c1nnn(Cc2nc(-c3ccc(OC(C)C)cc3)oc2C)c1C,-39
Cc1cc(S(=O)(=O)N2CCC(c3nc(C(=O)N(C)C)c(C)o3)CC2)ccc1F,-31
Nc1ncnc2c1ncn2CCOCP(=O)(O)O,8
Cc1cccc(Nc2nc(C(=O)NCc3ccccc3Cl)nc3ccccc23)c1,-59
CCOc1ccc2oc(C)c(C(=O)N3CCc4c(nc(C)[nH]c4=O)C3)c2c1,-2
O=C(CO)N1CCCn2nnc(COCCN3CCCC3)c2C1,8
C=CCN1CC[C@@]2(CN(Cc3nccs3)C[C@H]2c2ccccc2)C1=O,-9
N#Cc1ccccc1-c1ccccc1C#N,60
Cc1ccc(-c2nc(C)c(CCNC(=O)C(=O)Nc3cccc([N+](=O)[O-])c3)s2)cc1,120
COc1ccc(-c2nnc(-c3nc(Nc4cccc(OC)c4)c4ccccc4n3)o2)cc1,101
Cc1nnc(SCCNC(=O)c2[nH]c3ccc(F)cc3c2C)s1,-67
Cc1csc(NC(=O)CN2C(=O)CCc3cc(S(=O)(=O)N4CCC(C)CC4)ccc32)n1,-93*
O=C(c1cnc2ccccc2c1)N1CCC2(CC(=O)N(c3ccc(F)cc3)C2)C1 (centres undefined),-31
Cc1nc(C(=O)N2CCN(CCCOc3ccc(F)cc3)CC2)cs1,5
CCOc1ccc(-c2cc3c(=O)n(Cc4nc(-c5cccc(Cl)c5)oc4C)ccn3n2)cc1,33
CC[C@@H](C(=O)[C@@H](C)[C@@H](O)[C@H](C)[C@@H]1O[C@@H]([C@@H](CC)C(=O)O)CC[C@@H]1C)[C@H]1O[C@]2(C=C[C@@H](O)[C@]3(CC[C@@](C)(C4CC[C@](O)(CC)[C@H](C)O4)O3)O2)[C@H](C)C[C@@H]1C (some centres undefined),-81*
SMILES,Tgondii IFNg
O=C(N/C=C/c1ccsc1)Sc1cc(C(F)(F)F)cc(C(F)(F)F)c1,48
COc1cccc(CC(=O)NCC2Cn3nncc3CO2)c1 (centres undefined),-26
COc1ccc2[nH]c(C(=O)NC(C)c3ccc4c(c3)CCCO4)c(NC(C)=O)c2c1 (centres undefined),15
COCC(=O)N1CCC2(CC1)CC1(CCN(Cc3cccnc3)CC1)C(=O)N2C,-5
Cc1cc(C)cc(NC(=O)C(=O)NCCc2csc(-c3ccc(F)cc3)n2)c1,-93*
CCC(=O)N(Cc1ccc(C)cc1)Cc1cc2cccc(C)c2n2nnnc12,34
c1ccc2nc3c(cc(N4CCOCC4)c4ccccc43)nc2c1,-104*
Cn1ncc(-c2nc(-c3ccc(Cl)cc3)cs2)c1N,-83*
CCN(CC)C(=O)c1cc2cccnc2n(Cc2ccc(F)cc2)c1=O,-22
COc1ccccc1-c1nc(Cc2noc(-c3cccc(F)c3)n2)c(C)o1,-40
CN1C(=O)c2cc(NC(=O)c3ccc(C(F)(F)F)cc3)ccc2OC[C@H]2O[C@H](CC(=O)NCc3ccc4c(c3)OCO4)CC[C@H]21,-37
COc1cccc(CNc2nc(-c3nnc(-c4cccc(C)c4)o3)nc3ccccc23)c1,-92*
c1ccc2c(-c3c[nH]c4ccccc34)c3ccccc3nc2c1,-86*
O=C1NCCN2CCN(C(=O)Cn3cc(C(F)(F)F)ccc3=O)CC12 (centres undefined),23
CCc1nnc(NC(=S)NC(=O)c2ccc(-c3ccccc3)cc2)s1,245
CC1CCCCN1C(=O)c1cc(-c2cnc(-c3ccccc3)nc2)cn1C (centres undefined),i
CCC(C(=O)NCCCN1CCCC1)n1c2ccccc2c2cnn(C)c(=O)c21 (centres undefined),-39
O=C(c1cccs1)N1CC(C(=O)N2CCCC2)C2(CCOCC2)C1 (centres undefined),32
COc1ccc(Cl)cc1S(=O)(=O)N1CCc2nc(-c3ccc(C)cc3)sc2C1,-63
O=C1N(Cc2ccccc2)C(=O)C2(CCN(Cc3ccsc3)CC2)N1CCc1ccccc1,-64
Cc1ccc(NC(=O)c2ccc3ccc(N4CCN(C)CC4)n3c2)cc1C,-73*
Cc1cnn(Cc2nc(-c3ccc(NC(=O)c4ccc(C(F)(F)F)cc4)cc3)oc2C)c1,-63
